Consider 4 molecules from PubChem BioAssay (EPA / NIEHS).

Test [1] can be described thus: ATG_E_Box_CIS: Attagene CIS-FACTORIAL HepG2 Assay for human Enhancer Box (E-box) (AID 2282936). Particulars: HepG2 E-box cis-reporter transcription, actives raise or lower the signal. The method in brief:
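DMSO served as negative control and baseline for bidirectional fitting. Human hepatoma HepG2 cells, transiently transfected with cis-reporter constructs, were dosed 24 h; reporter mRNA read by RT-PCR and capillary electrophoresis.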

The nature of test [2]: ATG_M_61_CIS: Attagene CIS-FACTORIAL HepG2 Assay for M61 Transcription Factor (Internal Marker) (AID 2282937). Particulars: HepG2 Attagene CIS-FACTORIAL M61 internal marker reporter; actives raise or lower the signal. The method in brief: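 Multiplexed reporter mRNA assay, HepG2 human hepatoma cells, 24 h treatment. Signal: FAM-labelled, HpaI-digested RT-PCR fragments by CE. Fit: bidirectional, baseline DMSO.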

A short description of test [3]: ATG_EGR_CIS: Attagene CIS-FACTORIAL HepG2 Assay for human Early Growth Response 1 (EGR1) (AID 2282938). Particulars: HepG2 Attagene CIS-FACTORIAL EGR reporter mRNA; actives raise or lower the signal. The method, boiled down:
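Multiplexed cis-reporter system in human hepatoma HepG2 cells, transiently transfected. Cells are dosed for 24 h; reporter transcripts are amplified, fluorescently tagged and sized by capillary electrophoresis, with DMSO as negative control.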

A short description of test [4]: ATG_ERE_CIS: Attagene CIS-FACTORIAL HepG2 Assay for Estrogen Response Element (ERE) (AID 2282940). Particulars: HepG2 ERE cis-reporter, Attagene RNA transcript; actives raise or lower the signal. The method, boiled down:
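After a 24 h chemical treatment, RNA from reporter-transfected HepG2 cells is reverse-transcribed, PCR-amplified and fluorescently labelled. Fragments separated by capillary electrophoresis give reporter signal; DMSO serves as negative control.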

Test [5] is described as follows: ATG_Ets_CIS: Attagene CIS-FACTORIAL HepG2 Assay for human Erythroblast Transformation Specific (ETS) (AID 2282941). Particulars: HepG2 ETS cis-reporter transcription, actives raise or lower the signal. The method, boiled down: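 HepG2 cells transiently transfected with cis-promoter reporter transcription units were dosed for 24 h; reporter mRNA was measured by RT-PCR, 6-FAM primer extension, HpaI digestion and capillary electrophoresis, with bidirectional fitting against DMSO baseline.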

Test [6] addresses Hepatocyte nuclear factor 3-beta (Homo sapiens) (UniProt Q9Y261). Description: ATG_FoxA2_CIS: Attagene CIS-FACTORIAL HepG2 Assay for human Forkhead box A2 (FOXA2) (AID 2282942). Particulars: HepG2 cis-reporter transcription factor activity, 24 h; actives raise or lower the signal. The method, boiled down:
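Multiplexed cis-element reporter assay in transiently transfected HepG2. Twenty-four hours post-dosing, RNA was reverse-transcribed, amplified, FAM-labelled, HpaI-digested and separated by CE. Activity gain or loss relative to DMSO.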

The nature of test [7]: ATG_FoxO_CIS: Attagene CIS-FACTORIAL HepG2 Assay for human Forkhead box O (FoxO) (AID 2282943). Particulars: HepG2 Attagene cis-reporter, FoxO element, mRNA; actives raise or lower the signal. The method in brief: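 Endogenous transcription factor activity read from multiplexed cis-promoter reporter transcripts in transiently transfected HepG2, 24 h after dosing. Reporter RNA measured via RT-PCR plus capillary electrophoresis of FAM-labeled products; gain or loss relative to DMSO.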

The nature of test [8]: ATG_GATA_CIS: Attagene CIS-FACTORIAL HepG2 Assay for human GATA Binding Protein (AID 2282944). Particulars: HepG2 GATA cis-element reporter, Attagene multiplex mRNA; actives raise or lower the signal. The method, boiled down:
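Cells: HepG2, transiently transfected with cis-regulated reporter transcription units. Exposure: 24 h. Detection: RT-PCR plus capillary electrophoresis of FAM-labeled fragments. Analysis: bidirectional, DMSO as baseline.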

Test [9] in a line: ATG_GLI_CIS: Attagene CIS-FACTORIAL HepG2 Assay for human Zinc Finger Protein GLI1 (AID 2282945). Particulars: HepG2, Attagene cis-factorial reporter mRNA, GLI element; actives raise or lower the signal. The method, boiled down: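 Bidirectional curve fits relative to DMSO, using reporter mRNA levels from RT-PCR plus capillary electrophoresis. Cells were HepG2 transiently carrying cis-regulated reporter constructs, harvested 24 h after dosing.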

The target in test [10] is Bile acid receptor (Homo sapiens) (UniProt Q96RI1). Description: ATG_IR1_CIS: Attagene CIS-FACTORIAL HepG2 Assay for human Nuclear Receptor Subfamily 1 Group H Member 4 (NR1H4), IR1 submotif (AID 2282946). Particulars: IR1 reporter transcription, actives raise or lower the signal. The method in brief:
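Cells (human HepG2) carry transiently transfected cis-promoter reporter transcription units. Compounds are incubated 24 h, total RNA is reverse-transcribed and amplified, and labelled fragments are resolved by capillary electrophoresis. Curves use DMSO as baseline.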

Test [11] is described as follows: ATG_GRE_CIS: Attagene CIS-FACTORIAL HepG2 Assay for human Glucocorticoid Response Elements (GRE) (AID 2282947). Particulars: HepG2 GRE cis-reporter, Attagene multiplex mRNA; actives raise or lower the signal. The method, boiled down: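 Assay uses human hepatoma HepG2 cells transfected with cis-promoter reporter units, exposed 24 h. mRNA from reporters detected by RT-PCR plus capillary electrophoresis; DMSO serves as negative control and baseline.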

Test [12] is described as follows: ATG_ISRE_CIS: Attagene CIS-FACTORIAL HepG2 Assay for human Interferon Regulatory Factor 1 (IRF1) binding to an Interferon-Stimulated Response Element (ISRE) (AID 2282948). Particulars: HepG2 ISRE cis-reporter (Attagene), mRNA transcription readout; actives raise or lower the signal. The method in brief:
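HepG2 cells transiently transfected with multiplexed cis-promoter reporter units; after 24 h compound exposure, reporter mRNA quantified by RT-PCR, FAM labelling, HpaI digestion and capillary electrophoresis. Bidirectional fit versus DMSO baseline.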

Test [13] can be described thus: ATG_M_32_CIS: Attagene CIS-FACTORIAL HepG2 Assay for M32 Transcription Factor (Internal Marker) (AID 2282949).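 Further: background control marker of the multiplexed CIS panel rather than a real target.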 Particulars: HepG2 Attagene cis-factorial M32 reporter, mRNA; actives raise or lower the signal. The method, boiled down:
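Internal background marker read-out: RT-PCR/capillary electrophoresis fluorescence of reporter transcripts from transiently transfected HepG2 cells after 24 h chemical exposure. Activity fitted bidirectionally relative to DMSO negative control.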

In test [14] the target is Hypoxia-inducible factor 1-alpha (Homo sapiens) (UniProt Q16665). Description: ATG_HIF1a_CIS: Attagene CIS-FACTORIAL HepG2 Assay for human Hypoxia Inducible Factor 1 (HIF1A) (AID 2282951). Particulars: HepG2 Attagene cis-factorial HIF1a reporter transcription; actives raise or lower the signal. The method in brief: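 Cis-element reporter constructs were transiently transfected into HepG2 cells, which were treated for 24 h; reporter RNA was reverse-transcribed, amplified, labelled and resolved by capillary electrophoresis.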
Chain of Hypoxia-inducible factor 1-alpha (Homo sapiens) (Q16665 whole entry, looked up): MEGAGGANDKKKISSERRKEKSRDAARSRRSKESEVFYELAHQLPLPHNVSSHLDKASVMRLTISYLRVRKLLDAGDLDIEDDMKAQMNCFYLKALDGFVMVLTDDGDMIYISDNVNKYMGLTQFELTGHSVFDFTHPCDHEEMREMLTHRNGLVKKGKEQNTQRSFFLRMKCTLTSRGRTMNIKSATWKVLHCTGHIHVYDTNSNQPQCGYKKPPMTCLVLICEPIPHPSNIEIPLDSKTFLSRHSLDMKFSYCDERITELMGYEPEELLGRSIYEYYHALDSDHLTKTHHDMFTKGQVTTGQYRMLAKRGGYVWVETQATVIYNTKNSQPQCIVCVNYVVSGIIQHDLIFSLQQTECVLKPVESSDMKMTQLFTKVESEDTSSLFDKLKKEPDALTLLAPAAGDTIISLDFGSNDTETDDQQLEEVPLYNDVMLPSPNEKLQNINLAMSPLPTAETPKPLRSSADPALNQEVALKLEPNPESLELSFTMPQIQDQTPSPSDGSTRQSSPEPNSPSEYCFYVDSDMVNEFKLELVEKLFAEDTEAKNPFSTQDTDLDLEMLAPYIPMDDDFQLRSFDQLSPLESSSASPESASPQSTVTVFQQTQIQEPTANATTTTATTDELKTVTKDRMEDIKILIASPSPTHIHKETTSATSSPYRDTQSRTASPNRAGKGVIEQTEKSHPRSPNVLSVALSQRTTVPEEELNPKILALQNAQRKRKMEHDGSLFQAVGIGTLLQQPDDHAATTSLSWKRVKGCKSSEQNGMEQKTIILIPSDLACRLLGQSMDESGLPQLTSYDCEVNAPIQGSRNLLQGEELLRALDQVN

In test [15] the target is Hepatocyte nuclear factor 6 (Homo sapiens) (UniProt Q9UBC0). Kind of test: ATG_HNF6_CIS: Attagene CIS-FACTORIAL HepG2 Assay for human Hepatocyte Nuclear Factor 6 (HNF6) (AID 2282952). Particulars: HepG2 Attagene cis-factorial HNF6 reporter transcription; actives raise or lower the signal. The method in brief: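 Cells are HepG2 carrying transiently transfected cis-promoter reporter units. Treatment lasts 24 h, after which reporter transcripts are reverse-transcribed, amplified, FAM-labelled and sized by capillary electrophoresis. DMSO serves as baseline.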
Chain of Hepatocyte nuclear factor 6 (Homo sapiens) (Q9UBC0 whole entry, looked up): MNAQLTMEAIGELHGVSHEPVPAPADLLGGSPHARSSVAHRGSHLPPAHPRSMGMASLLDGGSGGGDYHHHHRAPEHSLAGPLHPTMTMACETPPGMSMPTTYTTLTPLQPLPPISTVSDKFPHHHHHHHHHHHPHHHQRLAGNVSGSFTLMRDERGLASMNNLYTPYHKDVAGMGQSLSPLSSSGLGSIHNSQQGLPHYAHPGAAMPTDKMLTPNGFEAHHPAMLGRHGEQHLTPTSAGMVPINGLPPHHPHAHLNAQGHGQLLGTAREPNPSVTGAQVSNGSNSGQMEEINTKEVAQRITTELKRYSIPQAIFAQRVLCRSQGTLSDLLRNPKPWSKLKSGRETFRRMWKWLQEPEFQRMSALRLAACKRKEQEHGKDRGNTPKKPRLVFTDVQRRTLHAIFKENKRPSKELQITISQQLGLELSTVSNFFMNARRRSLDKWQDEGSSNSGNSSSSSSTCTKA

In test [16] the target is Heat shock factor protein 1 (Homo sapiens) (UniProt Q00613). Description: ATG_HSE_CIS: Attagene CIS-FACTORIAL HepG2 Assay for human Heat Shock Transcription Factor 1 (HSE) (AID 2282953). Particulars: HepG2 HSE cis-reporter, Attagene RNA transcription; actives raise or lower the signal. The method in brief:
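Reporter mRNA induction in HepG2 is measured 24 h after dosing, using transiently transfected multiplexed cis-regulated reporter units. Signal comes from capillary electrophoresis of labelled RT-PCR products, with DMSO as negative control.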

A short description of test [17]: ATG_MRE_CIS: Attagene CIS-FACTORIAL HepG2 Assay for human Metal Responsive Element (MRE) (AID 2282954). Particulars: HepG2 MRE cis-reporter transcription, Attagene multiplex; actives raise or lower the signal. The method, boiled down: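 After a 24 h chemical exposure, transiently transfected HepG2 cells yield RNA whose reporter sequences are amplified, FAM-labelled and sized by capillary electrophoresis. Curves are fitted bidirectionally relative to DMSO.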

Test [18] is described as follows: ATG_PBREM_CIS: Attagene CIS-FACTORIAL HepG2 Assay for human Phenobarbital-responsive Enhancer Module (PBREM) (AID 2282955). Particulars: HepG2 PBREM cis-reporter, Attagene multiplexed transcription; actives raise or lower the signal. The method, boiled down:
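Multiplexed cis-reporter readout in human hepatoma HepG2 cells; PBREM-regulated transcript quantified after 24 h exposure by fluorescent RT-PCR fragment analysis. Signal changes up or down fitted relative to DMSO.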

Test [19] can be described thus: ATG_M_19_CIS: Attagene CIS-FACTORIAL HepG2 Assay for M19 Transcription Factor (Internal Marker) (AID 2282939). Particulars: HepG2 Attagene CIS-FACTORIAL M19 internal marker reporter; actives raise or lower the signal. The method, boiled down:
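HepG2, MRTU transient transfection, 24 h dosing. Total RNA → RT-PCR → 6-FAM primer extension → HpaI digest → CE fluorescence. Bidirectional curve fit, DMSO negative control.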

The nature of test [20]: ATG_M_06_CIS: Attagene CIS-FACTORIAL HepG2 Assay for M06 Transcription Factor (Internal Marker) (AID 2282950). Particulars: HepG2 Attagene CIS-FACTORIAL M06 internal marker reporter; actives raise or lower the signal. The method, boiled down:
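Measured 24 h post-dosing in transiently transfected HepG2 cells, this internal-marker endpoint reports reporter mRNA via RT-PCR with fluorescent primer extension and capillary electrophoresis. DMSO served as negative control and baseline for bidirectional fitting.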

Each structure is given as a SMILES string. Several values for one entry are separate records, joined by “and”; a condition that tells them apart may be missing. Equal entries are not always repeated. The source holds several records for some structures; these can differ, active in one and inactive in another. Activity calls are given as the source filed them. How the source made its calls: active means hit-call score of the fitted dose curve at least 0.9, where 1 is the maximum; inactive means score below 0.9.

Chain of Heat shock factor protein 1 (Homo sapiens) (Q00613 whole entry, looked up): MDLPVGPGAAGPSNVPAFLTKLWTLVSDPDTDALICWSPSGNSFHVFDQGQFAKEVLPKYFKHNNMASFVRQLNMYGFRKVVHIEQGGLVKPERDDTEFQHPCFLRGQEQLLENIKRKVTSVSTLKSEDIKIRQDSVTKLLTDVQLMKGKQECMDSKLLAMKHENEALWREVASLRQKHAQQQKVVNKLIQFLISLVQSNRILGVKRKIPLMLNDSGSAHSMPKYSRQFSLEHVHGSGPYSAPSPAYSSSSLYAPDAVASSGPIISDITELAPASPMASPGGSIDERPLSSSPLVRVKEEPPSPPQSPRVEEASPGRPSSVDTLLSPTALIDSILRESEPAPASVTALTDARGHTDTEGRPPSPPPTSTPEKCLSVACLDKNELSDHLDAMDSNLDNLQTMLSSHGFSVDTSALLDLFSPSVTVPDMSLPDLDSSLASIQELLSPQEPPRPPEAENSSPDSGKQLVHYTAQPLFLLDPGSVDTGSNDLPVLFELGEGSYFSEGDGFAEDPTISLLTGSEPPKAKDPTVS
Chain of Hepatocyte nuclear factor 3-beta (Homo sapiens) (Q9Y261 whole entry, looked up): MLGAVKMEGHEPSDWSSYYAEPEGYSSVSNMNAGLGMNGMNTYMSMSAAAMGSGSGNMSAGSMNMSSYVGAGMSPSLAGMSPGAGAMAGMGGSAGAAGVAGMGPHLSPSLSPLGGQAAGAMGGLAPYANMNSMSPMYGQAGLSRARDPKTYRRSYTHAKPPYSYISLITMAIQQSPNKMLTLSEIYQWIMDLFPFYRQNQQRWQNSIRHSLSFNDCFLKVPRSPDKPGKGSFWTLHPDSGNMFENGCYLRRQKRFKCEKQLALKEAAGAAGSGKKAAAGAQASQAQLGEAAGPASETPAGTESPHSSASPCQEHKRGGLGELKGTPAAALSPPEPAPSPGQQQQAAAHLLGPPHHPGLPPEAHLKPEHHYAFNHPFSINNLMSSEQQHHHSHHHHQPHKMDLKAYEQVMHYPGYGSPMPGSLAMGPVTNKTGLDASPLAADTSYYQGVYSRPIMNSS
Chain of Bile acid receptor (Homo sapiens) (Q96RI1 whole entry, looked up, the tested form may be a part): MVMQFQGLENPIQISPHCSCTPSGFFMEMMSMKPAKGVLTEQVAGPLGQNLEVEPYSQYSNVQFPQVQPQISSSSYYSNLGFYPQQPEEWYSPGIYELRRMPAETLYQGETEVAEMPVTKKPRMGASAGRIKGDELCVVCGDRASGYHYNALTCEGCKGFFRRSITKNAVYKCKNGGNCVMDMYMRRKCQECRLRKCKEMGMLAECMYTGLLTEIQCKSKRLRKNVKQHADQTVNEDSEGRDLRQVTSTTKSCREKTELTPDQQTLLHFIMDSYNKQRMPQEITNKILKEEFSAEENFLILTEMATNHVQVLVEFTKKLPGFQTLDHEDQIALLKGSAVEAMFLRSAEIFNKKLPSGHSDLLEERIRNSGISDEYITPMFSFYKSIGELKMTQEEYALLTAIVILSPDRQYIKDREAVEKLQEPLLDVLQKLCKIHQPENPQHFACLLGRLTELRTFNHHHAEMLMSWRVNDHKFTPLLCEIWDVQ

Turning to `CC(C)(c1ccccc1)c1ccc(O)cc1`, the outcome in test [1], in test [2], in test [3], in test [5], in [6] and in test [7] was inactive. The call in test [8], in test [9], in test [10], in [11], in [12] and in test [13] was inactive. The molecule was classed as inactive in [14], in test [15], in [16], in test [17] and in test [18]. Moreover, the concentration at half-maximal activity (AC50) in [3] was 48.7 µM (active); in test [4] it was 435 nM (active) [middle of 4 runs]; in [8], 52.1 µM (active); in test [9], 55.4 µM (active); in [10], 33.4 µM (active); in test [11], 51.3 µM (active). For the same molecule, the concentration at half-maximal activity (AC50) in [14] was 52.5 µM (active) and 12.7 µM (active); in [16], 54.7 µM (active); in test [17], 33.4 µM (active) and 52.1 µM (active) and 43.1 µM (active); in test [18] it was 33.4 µM (active).

As to `Oc1c(Cl)c(Cl)c(Cl)c(Cl)c1Cl`, the AC50 in [1] was 67.8 µM (active); in test [3], 29.4 µM (active) and 11.2 µM (active); in test [4], 13.4 µM (active); in test [5], 21.5 µM (active); in test [7], 33.6 µM (active); in test [9], 82 µM (active). Besides, the half-maximal activity concentration (AC50) in test [12] is 78.7 µM (active) and 51 µM (active); in [14], 3.43 µM (active) and 20.6 µM (active); in [15], 25.9 µM (active); in test [16] it was 31.5 µM (active) and 75.4 µM (active) and 142 µM (active); in test [17], 50 µM (active) and 40.9 µM (active) and 78.8 µM (active); in test [18], 18.1 µM (active) and 7.11 µM (active). Moreover, the outcome in [1], in [2], in test [3], in test [4], in test [5] and in test [6] was inactive. In addition, the molecule was classed as inactive in test [7], in test [8], in [9], in test [10], in test [11] and in test [12]. The outcome in [13], in test [14], in test [15] and in test [18] was inactive.

Consider `CCOP(=S)(OCC)SCSC(C)(C)C`, for which the AC50 in [1] is 1.86 µM (active); in test [4], 29.7 µM (active) and 5.91 µM (active); in test [12], 63.5 µM (active). The outcome in [1], in [2], in test [3], in test [5], in [6] and in test [7] was inactive. In addition, the molecule was classed as inactive in test [8], in test [9], in test [12], in test [13], in test [14] and in test [15]. In addition, the result in test [16], in test [17] and in [18] was inactive.

Take `OCC(O)CO`: the outcome in test [1], in [2], in test [3], in test [19], in test [4] and in test [5] was inactive. The molecule was classed as inactive in test [6], in test [7], in test [8], in [9], in [10] and in test [11]. Also, the call in test [12], in [13], in [20], in test [14], in [15] and in test [16] was inactive. Further, in test [17], the molecule was classed as inactive. Also, the half-maximal activity concentration (AC50) in test [4] was 76.6 µM (active).
